# Data published in PubChem BioAssay.
# Active and inactive are the calls of the source. Unless noted, how the calls were made is not given here.
# Tests used:
# [1] = test system: Wnt5a (protein binding on small-molecule microarray); experiment: small molecules binding Wnt5a protein – biophysical, small-molecule microarray, 635/667 nm fluorescence, primary screen (AID 1142); conditions: 635 nm fluorescence, higher = more signal;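 further: fluorescence read at 667 nm with signal to noise per printed feature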
# [2] = ATP-based viability of Huh7 replicon cells – cell-based, CellTiter-Glo luminescence, basal, 48 h, cytotoxicity control for HCV replication inhibitor project, primary screen (AID 1143); conditions: higher = more signal, called active from +8 up or from −8 down;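 further: Huh7 hepatoma cells carrying a hepatitis C replication reporter with no stimulus; test concentration not given here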
# [3] = Pseudomonas biofilm growth suppression – PAO1 strain, BacTiter-Glo luminescence, LB-PBS, primary screen (AID 1144); conditions: P. aeruginosa PAO1 biofilm, 12 h, higher = more signal
# [4] = basal CRE-LacZ reporter activity in PC12 – cell-based, unstimulated, primary screen (AID 1145); conditions: no forskolin, luminescence, 4.5 h, higher = more signal, called active from +8 up or from −8 down
# [5] = forskolin-driven CRE-LacZ activity in PC12 – cell-based, CRE-LacZ reporter, forskolin-stimulated, primary screen (AID 1146); conditions: luminescence, 4.5 h, higher = more signal, called active from +8 up or from −8 down;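 further: PC12 cells with 6xCRE LacZ reporter stimulated by forskolin 10 µM; beta-galactosidase reporter signal reflecting CREB driven transcription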
# [6] = biological target: Streptavidin (Streptomyces avidinii) (UniProt P22629); experiment: compounds binding control protein streptavidin – biophysical, small-molecule microarray, 635/667 nm fluorescence, artefact control for SMM compound annotation, primary screen (AID 1147); conditions: higher = more signal;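 further: signal reflects streptavidin binding to arrayed compounds as a control protein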
# Sequence of Streptavidin (Streptomyces avidinii) (P22629 whole entry, looked up): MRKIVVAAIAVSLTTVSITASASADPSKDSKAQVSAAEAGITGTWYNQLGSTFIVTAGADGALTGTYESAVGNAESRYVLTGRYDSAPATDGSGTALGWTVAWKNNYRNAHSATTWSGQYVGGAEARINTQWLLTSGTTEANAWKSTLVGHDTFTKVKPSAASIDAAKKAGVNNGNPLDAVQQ
# [7] = probe aInhba binding on compound microarray – biochemical, small-molecule microarray, 635/667 nm fluorescence, primary screen (AID 1148); conditions: higher = more signal;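 further: score merges 667nm spot fluorescence with signal-to-noise for antibody binding to printed compounds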
# [8] = biological target: Torsin-1A (Homo sapiens) (UniProt O14656); experiment: TOR1A wild-type binding on microarray – cell lysate, small-molecule microarray, lysate, 635/667 nm, primary screen (AID 1149); conditions: COS7 hTOR1A-WT lysate, 635 nm fluorescence, higher = more signal
# Sequence of Torsin-1A (Homo sapiens) (O14656 whole entry, looked up): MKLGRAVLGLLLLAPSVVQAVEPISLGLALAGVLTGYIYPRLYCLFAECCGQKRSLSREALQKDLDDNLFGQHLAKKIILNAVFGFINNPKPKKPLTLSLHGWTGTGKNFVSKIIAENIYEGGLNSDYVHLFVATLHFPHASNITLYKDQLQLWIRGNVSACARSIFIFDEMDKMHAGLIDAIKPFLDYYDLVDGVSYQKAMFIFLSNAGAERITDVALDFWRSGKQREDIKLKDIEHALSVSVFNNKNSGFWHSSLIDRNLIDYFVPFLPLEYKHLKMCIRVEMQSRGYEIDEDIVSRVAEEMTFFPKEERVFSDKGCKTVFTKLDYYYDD
# [9] = biological target: Torsin-1A (Homo sapiens) (UniProt O14656); experiment: torsin A mutant lysate binding on microarrays – cell lysate, small-molecule microarray, COS7 lysate, 635/667 nm fluorescence, primary screen (AID 1150); conditions: COS7 hTOR1A mutant lysate, 635 nm fluorescence, higher = more signal;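 further: score pools 667 nm emission and signal to noise measuring lysate protein binding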
# [10] = test system: Sonic hedgehog protein (Shh); experiment: Sonic hedgehog microarray binding compounds – biochemical, small-molecule microarray, 635/667 nm fluorescence, primary screen (AID 1151); conditions: 635 nm fluorescence, higher = more signal;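 further: Shh protein binding to compounds spotted on small-molecule microarray slides; score combines spot fluorescence intensity with signal-to-noise across triplicate slides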
# [11] = optical density shifts of acrAB sulA E. coli – strain DRC41, OD650, 48 h, E. coli filamentation inducer project, primary screen (AID 1152); conditions: higher = more signal, called active from +8 up or from −8 down;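 further: E. coli MC1000 strain DRC41 lacking acrAB efflux pump and sulA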
# [12] = probe aLefty1 binding on compound microarray – biochemical, small-molecule microarray, 635/667 nm fluorescence, primary screen (AID 1153); conditions: higher = more signal;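 further: score merges spot fluorescence with signal-to-noise ratio from the scanned slide images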
# [13] = plasmodial surface anion channel blockers, osmotic lysis – cell-based, P. falciparum Indochina, OD700, 1 h, primary screen (AID 1154); conditions: P. falciparum Indochina infected RBC osmotic lysis, higher = more signal, called active from +8 up or from −8 down
# [14] = plasmodial surface anion channel blockers, osmotic lysis – cell-based, P. falciparum Indochina, OD700, 2 h, primary screen (AID 1155);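 further: lysis reports solute entry through the parasite surface anion channel PSAC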; conditions: P. falciparum Indochina infected erythrocytes, higher = more signal, called active from +8 up or from −8 down
# [15] = changes in parasitized red cell lysis, either direction – P. falciparum Indochina, OD700, 3 h, PSAC antagonist project, primary screen (AID 1156); conditions: P. falciparum-infected erythrocytes, osmotic lysis, higher = more signal, called active from +8 up or from −8 down
# [16] = plasmodial surface anion channel blockers, osmotic lysis – cell-based, P. falciparum Indochina, OD700, 18 h, primary screen (AID 1157); conditions: P. falciparum Indochina infected erythrocytes, osmotic lysis OD700, 18 h; higher = more signal, called active from +8 up or from −8 down
# [17] = S6 kinase pathway phospho-S6 level changes – cell-based, A549, cytoblot, luminescence, serum-stimulated, primary screen (AID 1158); conditions: 5 h, higher = more signal;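 further: serum-stimulated A549 lung adenocarcinoma cells; signal is phosphorylated S6 detected by cytoblot immunostaining with HRP secondary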
# [18] = biological target: NADPH oxidase 2 (Homo sapiens) (UniProt P04839); experiment: compounds shifting NOX2 Amplex Red fluorescence – cell-based, HEK293-NOX2, PMA-stimulated, NOX inhibitor project, primary screen (AID 1159); conditions: 45 min, higher = more signal, called active from +8 up or from −8 down; further: test concentration not given here
# Sequence of NADPH oxidase 2 (Homo sapiens) (P04839 whole entry, looked up): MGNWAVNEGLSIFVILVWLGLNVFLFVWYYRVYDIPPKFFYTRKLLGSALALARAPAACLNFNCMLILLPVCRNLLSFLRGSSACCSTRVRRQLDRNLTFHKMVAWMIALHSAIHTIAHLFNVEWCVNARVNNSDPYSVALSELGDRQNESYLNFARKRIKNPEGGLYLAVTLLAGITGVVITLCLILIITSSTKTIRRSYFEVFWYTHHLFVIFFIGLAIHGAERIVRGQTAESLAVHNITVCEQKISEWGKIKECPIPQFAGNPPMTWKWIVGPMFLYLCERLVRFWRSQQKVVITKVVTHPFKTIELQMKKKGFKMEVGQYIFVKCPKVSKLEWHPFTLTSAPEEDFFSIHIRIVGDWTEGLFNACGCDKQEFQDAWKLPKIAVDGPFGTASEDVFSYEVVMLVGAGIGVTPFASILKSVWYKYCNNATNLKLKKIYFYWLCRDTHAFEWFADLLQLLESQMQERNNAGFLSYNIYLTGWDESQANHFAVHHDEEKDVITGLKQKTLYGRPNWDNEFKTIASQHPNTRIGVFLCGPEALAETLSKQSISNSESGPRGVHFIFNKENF
# [19] = biological target: NADPH oxidase 4 (Homo sapiens) (UniProt Q9NPH5); experiment: compounds shifting NOX4 Amplex Red fluorescence – cell-based, HEK293-NOX4, tetracycline-induced, NOX inhibitor project, primary screen (AID 1160); conditions: HEK293-NOX4, Amplex Red H2O2 fluorescence, 45 min; higher = more signal, called active from +8 up or from −8 down
# Sequence of NADPH oxidase 4 (Homo sapiens) (Q9NPH5 whole entry, looked up): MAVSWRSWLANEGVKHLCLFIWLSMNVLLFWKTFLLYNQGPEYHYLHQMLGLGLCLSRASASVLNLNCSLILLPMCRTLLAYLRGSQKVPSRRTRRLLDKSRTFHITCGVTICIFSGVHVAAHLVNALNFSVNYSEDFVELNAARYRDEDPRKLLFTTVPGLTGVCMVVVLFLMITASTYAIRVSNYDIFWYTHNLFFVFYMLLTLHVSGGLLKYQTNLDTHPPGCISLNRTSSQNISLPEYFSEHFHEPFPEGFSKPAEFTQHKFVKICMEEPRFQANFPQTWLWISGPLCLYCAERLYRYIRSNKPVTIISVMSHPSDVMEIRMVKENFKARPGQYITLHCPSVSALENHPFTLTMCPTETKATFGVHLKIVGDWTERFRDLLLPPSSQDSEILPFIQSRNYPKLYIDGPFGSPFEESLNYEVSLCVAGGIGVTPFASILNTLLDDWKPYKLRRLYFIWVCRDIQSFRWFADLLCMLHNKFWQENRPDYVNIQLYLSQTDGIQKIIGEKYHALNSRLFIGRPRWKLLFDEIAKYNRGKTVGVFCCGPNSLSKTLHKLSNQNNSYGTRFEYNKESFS
# [20] = biological target: NADPH oxidase 5 (Homo sapiens) (UniProt Q96PH1); experiment: compounds shifting NOX5 Amplex Red fluorescence – cell-based, HEK293-NOX5, NOX inhibitor project, primary screen (AID 1161); conditions: HEK293-NOX5, ionomycin, 45 min, higher = more signal
# Sequence of NADPH oxidase 5 (Homo sapiens) (Q96PH1 whole entry, looked up): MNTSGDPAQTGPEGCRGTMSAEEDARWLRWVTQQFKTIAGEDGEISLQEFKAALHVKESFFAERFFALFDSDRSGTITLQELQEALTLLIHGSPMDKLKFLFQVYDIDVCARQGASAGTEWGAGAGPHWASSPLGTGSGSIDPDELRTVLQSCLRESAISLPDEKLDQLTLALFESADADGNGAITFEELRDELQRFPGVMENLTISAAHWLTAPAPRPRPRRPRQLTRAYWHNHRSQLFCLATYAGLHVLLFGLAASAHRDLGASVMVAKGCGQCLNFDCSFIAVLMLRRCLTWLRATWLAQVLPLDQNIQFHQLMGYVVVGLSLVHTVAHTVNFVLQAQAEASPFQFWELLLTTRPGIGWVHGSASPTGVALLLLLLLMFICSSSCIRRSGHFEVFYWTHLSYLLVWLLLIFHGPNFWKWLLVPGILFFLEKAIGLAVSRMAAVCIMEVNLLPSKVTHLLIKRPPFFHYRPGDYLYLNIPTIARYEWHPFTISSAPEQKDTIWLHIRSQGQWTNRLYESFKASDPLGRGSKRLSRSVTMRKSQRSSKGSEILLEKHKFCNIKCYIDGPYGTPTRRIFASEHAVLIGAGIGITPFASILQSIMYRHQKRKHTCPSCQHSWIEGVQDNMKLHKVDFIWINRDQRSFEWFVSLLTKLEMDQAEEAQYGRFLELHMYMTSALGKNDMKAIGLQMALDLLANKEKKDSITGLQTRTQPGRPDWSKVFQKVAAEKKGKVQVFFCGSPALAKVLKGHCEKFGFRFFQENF
Compound,composite z-score [1],z-score [2],z-score [3],z-score [4],z-score [5],composite z-score [6],composite z-score [7],composite z-score [8],composite z-score [9],composite z-score [10],z-score [11],composite z-score [12],z-score [13],z-score [14],z-score [15],z-score [16],z-score [17],z-score [18],z-score [19],z-score [20]
C=CCC(OC(C)=O)[C@@H]1[C@@H](N(Cc2cccc3ccccc23)C(=O)Cc2ccc(OC)cc2)c2cc(OCCCO)ccc2N1C(=O)c1ccc2ccccc2n1 (stereo not given in full),0.216,-2.08 (inactive),-0.253 (inactive),-0.374 (inactive),1.3 (inactive),1.05,0.0569,-0.512,0.0537,0.524,-0.899 (inactive),0.164,2.1 (inactive),0.786 (inactive),0.714 (inactive),0.385 (inactive),0.135,-1.4 (inactive),-0.588 (inactive),-1.25
CN1C(=O)C2C=CC(C(O)COCc3ccccc3)N(N(c3ccccc3)c3ccccc3)C2C1=O (stereo not given),0.124,-0.423 (inactive),-0.761 (inactive),-0.326 (inactive),-0.637 (inactive),0.369,0.0464,0.346,0.231,-0.386,-0.339 (inactive),0.479,3.65 (inactive),1.49 (inactive),0.361 (inactive),1.07 (inactive),-0.849,1.58 (inactive),-4.42 (inactive),0.262
COC(=O)[C@@]1(Cc2ccccc2)[C@H]2c3cc(C(=O)N(C)C)n(Cc4c(CO)[nH]cc(C)c4=O)c3C[C@H]2CN1C(=O)c1ccccc1,0.259,0.229 (inactive),0.268 (inactive),-0.568 (inactive),0.977 (inactive),0.0174,-0.0963,0.376,0.478,-0.842,-1.16 (inactive),0.0004,0.758 (inactive),-0.16 (inactive),0.338 (inactive),0.248 (inactive),-0.482,0.495 (inactive),0.334 (inactive),-1.91
COCCOC(=O)N1C(=O)[C@@]2(c3cc(C#CC4=CCCCC4)ccc31)[C@H](C(N)=O)[C@H]1C(=O)O[C@H](c3ccccc3)[C@H](c3ccccc3)N1[C@@H]2c1ccccc1OCCO,0.183,-6.52 (inactive),-0.413 (inactive),-0.333 (inactive),-0.855 (inactive),0.483,0.147,0.38,1.41,1.08,-0.172 (inactive),0.199,3.63 (inactive),2.55 (inactive),0.629 (inactive),2.15 (inactive),-0.332,2.16 (inactive),0.932 (inactive),1.42
O=C1N(Cc2ccccc2)c2ccccc2[C@@H]2OC(c3ccc(OCCCO)cc3)=N[C@]12Cc1ccccc1,-0.0069,-4.55 (inactive),-0.236 (inactive),1.37 (inactive),-1.64 (inactive),0.89,-0.0332,0.378,0.534,0.809,0.65 (inactive),-0.0896,29.4 (active),26.1 (active),4.66 (inactive),2.38 (inactive),0.724,-1.08 (inactive),-0.653 (inactive),-2.11
CN1C(=O)C2C=CC(C(O)c3cccc(O)c3)N(Nc3ccccc3)C2C1=O (stereo not given),0.0652,0.656 (inactive),0.373 (inactive),0.0501 (inactive),0.233 (inactive),-0.404,0.142,-0.379,0.548,-0.128,-0.85 (inactive),0.147,-0.0746 (inactive),0.253 (inactive),-0.606 (inactive),0.287 (inactive),-0.967,-2.6 (inactive),-5.27 (inactive),-4.62
COCCCNC(=O)[C@@]1(Sc2ccc(C)cc2)CC(=O)N(C2CCCCC2)[C@@H]1c1ccc(CO)cc1,0.0421,-0.0515 (inactive),-0.319 (inactive),0.118 (inactive),1.7 (inactive),-0.749,-0.154,-1.51,-0.424,-0.911,-0.204 (inactive),0.0209,0.309 (inactive),0.17 (inactive),0.0051 (inactive),0.326 (inactive),0.0394,0.175 (inactive),-0.512 (inactive),-1.3
O=C1O[C@H](c2ccccc2)[C@H](c2ccccc2)N2[C@H]1[C@@H](C(=O)NC[C@H](O)c1ccccc1)[C@]1(C(=O)Nc3ccc(C#CCCO)cc31)[C@H]2c1ccc(OCCO)cc1,0.518,-0.821 (inactive),-0.626 (inactive),0.299 (inactive),0.0413 (inactive),0.0889,0.0464,0.13,0.38,1.76,0.0129 (inactive),0.138,3.5 (inactive),1.19 (inactive),0.123 (inactive),0.663 (inactive),-0.268,1.16 (inactive),0.861 (inactive),0.275
COc1ccc([Si](C)(C)[C@H]2[C@H](CC(=O)N(CCO)Cc3ccccc3)O[C@@]3(C(=O)N(Cc4cccc(N5CCOC5=O)c4)c4ccccc43)[C@@H]2C)cc1,-0.031,-4.86 (inactive),-0.388 (inactive),1.27 (inactive),-0.863 (inactive),0.0212,-0.0523,0.898,0.931,1.22,0.359 (inactive),0.114,12.9 (active),2.72 (inactive),1.68 (inactive),1.31 (inactive),0.315,0.681 (inactive),0.7 (inactive),2.48
